A short description of experiment [1]: compounds binding Alexa647 anti-His antibody – biochemical, small-molecule microarray, 635 nm fluorescence, artefact control for SMM control protein annotation, primary screen (AID 1128).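 Further: score merges feature fluorescence with signal-to-noise for each printed compound spot.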 The following applies: higher = more signal.
Experiment [2] concerns Human papillomavirus type 1a E7 protein (residues 1-88). In words: HPV1a E7 small-molecule binders, primary screen, biochemical, small-molecule microarray, residues 1-88, 635 nm (AID 1129). Conditions: small-molecule microarray binding, fluorescence 635 nm; higher = more signal.
Experiment [3] concerns the target Focal adhesion kinase 1 (Homo sapiens) (UniProt Q05397). Put plainly: PTK2 protein binding on printed compound slides – biochemical, small-molecule microarray, 635/667 nm fluorescence, BSA, DTT, primary screen (AID 1130).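 Further: composite of spot emission at 667 nm and signal to noise over triplicate slides.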 Conditions: 635 nm fluorescence, higher = more signal.
Experiment [4] has as its system Fibrinogen (Alexa647-labelled). In words: Alexa647-fibrinogen binding to printed small molecules – biochemical, small-molecule microarray, 635/667 nm fluorescence, artefact control for SMM control-protein annotation, profiling panel (AID 1131).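 Further: z-score merges 667 nm fluorescence with per-spot signal-to-noise over triplicate slides.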 Conditions: fibrinogen-A647 binding fluorescence, higher = more signal.
Experiment [5] addresses Follistatin (Homo sapiens) (UniProt P19883). Put plainly: FST protein binding to printed compounds – biochemical, small-molecule microarray, 635/667 nm fluorescence, primary screen (AID 1132). Conditions: 635 nm fluorescence, higher = more signal.
Experiment [6] has as its target Fibroblast growth factor 2 (Homo sapiens) (UniProt P09038). In words: basic fibroblast growth factor binding to printed compounds – biochemical, small-molecule microarray, 635/667 nm fluorescence, primary screen (AID 1133). The following applies: FGF2, fluorescence 635/667, higher = more signal.
Experiment [7] is described as follows: JC-1 mitochondrial potential readout, lung cancer cells – cell-based, A549, JC-1 fluorescence, basal, 24 h, 100 nL, profiling panel (AID 1138).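 Further: A549 lung adenocarcinoma cells under basal conditions with no added stimulus; test concentration not given here.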 The following applies: higher = more signal.
Experiment [8] concerns Lefty1. In words: Lefty1 protein binding to printed compounds – biochemical, small-molecule microarray, 635/667 nm fluorescence, primary screen (AID 1139). Conditions: fluorescence 635/667, higher = more signal.
For experiment [9], the system named is wheat germ agglutinin (Triticum aestivum), Alexa647-labelled. In words: Alexa647-WGA lectin binding to printed small molecules – biochemical, small-molecule microarray, 635/667 nm fluorescence, artefact control for SMM control-protein annotation, profiling panel (AID 1140).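 Further: score merges 667 nm feature emission with signal to noise over triplicate slides.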 Conditions: WGA-A647 binding, 635 nm fluorescence, higher = more signal.
The target of experiment [10] is Luciferin 4-monooxygenase (Photinus pyralis) (UniProt P08659). Put plainly: inhibition of purified Photinus pyralis luciferase – biochemical, luminescence, purified enzyme, 2006 set, primary screen (AID 1141).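 Further: cell-free assay with purified firefly luciferase at 100 ng per well in PBS; test concentration not given here.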 The following applies: purified firefly luciferase, SteadyGlo luminescence, 30 min; higher = more signal, called active from +8 up or from −8 down.
The subject of experiment [11] is Wnt5a (protein binding on small-molecule microarray). Put plainly: small molecules binding Wnt5a protein – biophysical, small-molecule microarray, 635/667 nm fluorescence, primary screen (AID 1142).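 Further: fluorescence read at 667 nm with signal to noise per printed feature.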 Conditions: 635 nm fluorescence, higher = more signal.
Experiment [12] is described as follows: ATP-based viability of Huh7 replicon cells – cell-based, CellTiter-Glo luminescence, basal, 48 h, cytotoxicity control for HCV replication inhibitor project, primary screen (AID 1143).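 Further: Huh7 hepatoma cells carrying a hepatitis C replication reporter with no stimulus; test concentration not given here.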 The following applies: higher = more signal, called active from +8 up or from −8 down.
Experiment [13] can be described thus: Pseudomonas biofilm growth suppression – PAO1 strain, BacTiter-Glo luminescence, LB-PBS, primary screen (AID 1144). The following applies: P. aeruginosa PAO1 biofilm, 12 h, higher = more signal.
Experiment [14] in a line: basal CRE-LacZ reporter activity in PC12 – cell-based, unstimulated, primary screen (AID 1145). The following applies: no forskolin, luminescence, 4.5 h, higher = more signal, called active from +8 up or from −8 down.
Experiment [15] can be described thus: forskolin-driven CRE-LacZ activity in PC12 – cell-based, CRE-LacZ reporter, forskolin-stimulated, primary screen (AID 1146).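 Further: PC12 cells with 6xCRE LacZ reporter stimulated by forskolin 10 µM; beta-galactosidase reporter signal reflecting CREB driven transcription.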 The following applies: luminescence, 4.5 h, higher = more signal, called active from +8 up or from −8 down.
In experiment [16] the target is Streptavidin (Streptomyces avidinii) (UniProt P22629). In words: compounds binding control protein streptavidin – biophysical, small-molecule microarray, 635/667 nm fluorescence, artefact control for SMM compound annotation, primary screen (AID 1147).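 Further: signal reflects streptavidin binding to arrayed compounds as a control protein.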 The following applies: higher = more signal.
The nature of experiment [17]: probe aInhba binding on compound microarray – biochemical, small-molecule microarray, 635/667 nm fluorescence, primary screen (AID 1148).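 Further: score merges 667nm spot fluorescence with signal-to-noise for antibody binding to printed compounds.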 The following applies: higher = more signal.
Experiment [18] concerns the target Torsin-1A (Homo sapiens) (UniProt O14656). Put plainly: TOR1A wild-type binding on microarray – cell lysate, small-molecule microarray, lysate, 635/667 nm, primary screen (AID 1149). Conditions: COS7 hTOR1A-WT lysate, 635 nm fluorescence, higher = more signal.
For experiment [19] the target is unchanged. Put plainly: torsin A mutant lysate binding on microarrays – cell lysate, small-molecule microarray, COS7 lysate, 635/667 nm fluorescence, primary screen (AID 1150).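 Further: score pools 667 nm emission and signal to noise measuring lysate protein binding.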 The following applies: COS7 hTOR1A mutant lysate, 635 nm fluorescence, higher = more signal.
The subject of experiment [20] is Sonic hedgehog protein (Shh). Put plainly: Sonic hedgehog microarray binding compounds – biochemical, small-molecule microarray, 635/667 nm fluorescence, primary screen (AID 1151).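 Further: Shh protein binding to compounds spotted on small-molecule microarray slides; score combines spot fluorescence intensity with signal-to-noise across triplicate slides.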 The following applies: 635 nm fluorescence, higher = more signal.

Calls of active or inactive are those of the source. Unless noted, how the calls were made is not given here.

Sequence of Focal adhesion kinase 1 (Homo sapiens) (Q05397 whole entry, looked up): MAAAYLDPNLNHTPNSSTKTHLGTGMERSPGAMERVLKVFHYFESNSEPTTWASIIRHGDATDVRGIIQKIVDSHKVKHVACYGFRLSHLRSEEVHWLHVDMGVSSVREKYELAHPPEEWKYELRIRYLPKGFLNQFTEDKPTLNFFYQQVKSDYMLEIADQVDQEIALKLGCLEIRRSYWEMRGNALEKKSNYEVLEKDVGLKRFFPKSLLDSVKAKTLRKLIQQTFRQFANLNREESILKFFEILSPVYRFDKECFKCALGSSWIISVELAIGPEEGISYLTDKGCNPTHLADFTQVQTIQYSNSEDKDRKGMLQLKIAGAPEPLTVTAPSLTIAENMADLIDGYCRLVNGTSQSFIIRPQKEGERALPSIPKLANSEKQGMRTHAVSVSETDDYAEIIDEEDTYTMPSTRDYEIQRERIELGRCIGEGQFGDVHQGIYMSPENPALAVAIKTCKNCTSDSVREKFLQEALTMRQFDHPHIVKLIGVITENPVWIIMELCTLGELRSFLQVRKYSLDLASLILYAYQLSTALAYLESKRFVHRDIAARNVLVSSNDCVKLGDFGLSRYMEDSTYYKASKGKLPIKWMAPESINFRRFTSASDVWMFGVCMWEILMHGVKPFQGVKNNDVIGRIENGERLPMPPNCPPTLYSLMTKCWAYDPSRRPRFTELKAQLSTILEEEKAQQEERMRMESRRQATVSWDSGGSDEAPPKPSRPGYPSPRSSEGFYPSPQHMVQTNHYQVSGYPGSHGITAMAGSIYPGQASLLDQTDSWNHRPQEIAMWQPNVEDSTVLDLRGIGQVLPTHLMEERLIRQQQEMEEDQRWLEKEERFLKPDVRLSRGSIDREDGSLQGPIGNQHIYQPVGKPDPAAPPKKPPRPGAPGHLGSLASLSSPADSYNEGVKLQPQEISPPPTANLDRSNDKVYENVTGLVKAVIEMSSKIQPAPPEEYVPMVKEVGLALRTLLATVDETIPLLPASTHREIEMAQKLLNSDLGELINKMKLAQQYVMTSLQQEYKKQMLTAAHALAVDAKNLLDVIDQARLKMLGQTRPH
Sequence of Fibroblast growth factor 2 (Homo sapiens) (P09038 whole entry, looked up): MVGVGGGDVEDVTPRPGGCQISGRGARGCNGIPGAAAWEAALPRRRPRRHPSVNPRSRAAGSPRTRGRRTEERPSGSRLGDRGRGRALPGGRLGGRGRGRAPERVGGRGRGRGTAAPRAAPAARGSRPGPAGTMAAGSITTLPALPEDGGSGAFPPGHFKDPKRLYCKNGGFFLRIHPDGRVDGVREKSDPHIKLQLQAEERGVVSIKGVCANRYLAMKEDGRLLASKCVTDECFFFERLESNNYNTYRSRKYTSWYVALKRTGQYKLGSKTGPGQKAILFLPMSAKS
Sequence of Follistatin (Homo sapiens) (P19883 whole entry, looked up): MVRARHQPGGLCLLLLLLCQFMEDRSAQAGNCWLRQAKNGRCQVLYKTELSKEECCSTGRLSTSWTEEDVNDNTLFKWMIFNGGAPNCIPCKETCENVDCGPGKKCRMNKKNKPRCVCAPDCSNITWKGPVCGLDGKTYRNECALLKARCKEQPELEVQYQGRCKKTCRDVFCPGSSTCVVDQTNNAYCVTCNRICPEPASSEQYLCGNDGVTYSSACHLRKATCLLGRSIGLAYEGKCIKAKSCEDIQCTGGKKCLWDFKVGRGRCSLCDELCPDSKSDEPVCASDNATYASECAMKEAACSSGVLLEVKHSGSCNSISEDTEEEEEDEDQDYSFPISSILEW
Sequence of Torsin-1A (Homo sapiens) (O14656 whole entry, looked up): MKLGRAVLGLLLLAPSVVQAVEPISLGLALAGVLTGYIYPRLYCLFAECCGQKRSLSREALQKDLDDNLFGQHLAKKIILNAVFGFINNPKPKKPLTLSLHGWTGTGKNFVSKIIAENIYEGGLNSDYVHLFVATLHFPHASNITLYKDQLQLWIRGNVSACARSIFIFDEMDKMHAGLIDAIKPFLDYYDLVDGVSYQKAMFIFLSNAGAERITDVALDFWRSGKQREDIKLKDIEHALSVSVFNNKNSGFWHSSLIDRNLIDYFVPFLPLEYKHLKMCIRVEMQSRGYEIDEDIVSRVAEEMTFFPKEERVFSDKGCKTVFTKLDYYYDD
Sequence of Streptavidin (Streptomyces avidinii) (P22629 whole entry, looked up): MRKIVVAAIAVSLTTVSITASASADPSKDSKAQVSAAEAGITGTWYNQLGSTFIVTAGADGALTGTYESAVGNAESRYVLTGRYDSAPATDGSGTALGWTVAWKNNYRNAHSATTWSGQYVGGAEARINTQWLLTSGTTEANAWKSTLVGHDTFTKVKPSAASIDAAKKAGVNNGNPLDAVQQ
Sequence of Luciferin 4-monooxygenase (Photinus pyralis) (P08659 whole entry, looked up): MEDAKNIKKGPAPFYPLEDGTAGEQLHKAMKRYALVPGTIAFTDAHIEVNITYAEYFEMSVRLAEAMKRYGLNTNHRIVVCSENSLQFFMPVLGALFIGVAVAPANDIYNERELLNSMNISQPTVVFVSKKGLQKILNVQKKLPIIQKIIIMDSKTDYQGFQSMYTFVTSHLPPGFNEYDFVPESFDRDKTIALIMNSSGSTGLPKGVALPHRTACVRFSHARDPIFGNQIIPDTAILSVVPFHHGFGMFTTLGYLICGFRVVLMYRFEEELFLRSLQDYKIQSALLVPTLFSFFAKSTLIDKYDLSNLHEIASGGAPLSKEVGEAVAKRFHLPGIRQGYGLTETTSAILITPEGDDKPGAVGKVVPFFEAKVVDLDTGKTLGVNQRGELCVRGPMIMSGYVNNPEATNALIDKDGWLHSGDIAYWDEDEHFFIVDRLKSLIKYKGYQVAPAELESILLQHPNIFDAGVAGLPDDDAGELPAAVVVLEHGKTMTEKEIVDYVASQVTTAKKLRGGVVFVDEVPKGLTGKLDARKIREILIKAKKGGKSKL

As for `CCOC(=O)[C@H](CC(C)C)NC(=O)CCC1CC(OC(=O)NCc2ccc3c(c2)OCO3)CC2(CCCC(COC(=O)NCc3cccc(C(F)(F)F)c3)O2)O1` (stereo not given in full), the composite z-score in [1] was 0.339; in experiment [2], 0.218; in experiment [3], 0.201; in experiment [4] it was -0.092; in experiment [5], 0.337; in experiment [6] it was 0.363. The composite z-score was 0.389 in [8]; 0.144 in [9]; -0.194 in experiment [11]; -0.113 in experiment [16]; 0.0184 in experiment [17]; 0.175 in experiment [18]. Also, the composite z-score in [19] is -0.272; in experiment [20], 0.387. Besides, the z-score in experiment [7] is -0.326; in experiment [10], 0.679 (inactive); in experiment [12], -0.183 (inactive); in experiment [13] it was -0.67 (inactive); in experiment [14] it was 0.11 (inactive); in [15], 0.814 (inactive).

As for `CC(=O)Nc1ccc([C@@H]2N[C@H](C(=O)O)CC[C@H]2C)cc1`, the composite z-score in experiment [1] was 0.328; in [2], 0.557; in experiment [3], 1.12; in experiment [4] it was 0.669; in [5] it was 0.205; in [6], 0.284. Besides, the composite z-score in [8] was 0.701; in [9], -0.11; in experiment [11], 0.101; in experiment [16], -0.0013; in experiment [17], -0.101; in experiment [18], 0.746. Moreover, the composite z-score in experiment [19] was 0.371; in experiment [20] it was 0.2. Moreover, the z-score was 2.05 in [7]; -1.38 (inactive) in experiment [10]; 0.138 (inactive) in experiment [12]; -1.51 (inactive) in experiment [13]; -0.884 (inactive) in experiment [14]; -1.21 (inactive) in experiment [15].

Turning to `COc1cccc([C@@H]2Oc3ccc(OC)cc3C(=O)[C@H]2O)c1`, the composite z-score in experiment [1] worked out at 0.575; in [2], 0.193; in [3] it was 0.0207; in [4] it was 0.823; in experiment [5], 0.536; in experiment [6] it was 0.449. In addition, the composite z-score was 0.678 in [8]; -0.173 in experiment [9]; 0.115 in experiment [11]; 2.33 in experiment [16]; -0.152 in experiment [17]; 0.496 in experiment [18]. Moreover, the composite z-score in experiment [19] amounted to 0.42; in experiment [20] it was 0.813. Moreover, the z-score in experiment [7] was -1.54; in experiment [10] it was -1.6 (inactive); in [12], -4.86 (inactive); in experiment [13] it was -1.15 (inactive); in experiment [14] it was 5.45 (inactive); in experiment [15], -0.344 (inactive).

`CC(C)(C)N1C(=O)[C@H]2[C@H]3[C@H](O)[C@H](O)CC(=NOCc4ccccc4)[C@H]3CC[C@H]2C1=O`: the composite z-score in experiment [1] is 0.102; in experiment [2], 0.0128; in [3], -0.103; in experiment [4], 0.451; in experiment [5] it was -0.829; in experiment [6], -0.34. In addition, the composite z-score in experiment [8] was -0.484; in experiment [9] it was 0.877; in [11], 0.0771; in experiment [16], 1; in experiment [17] it was 0.0342; in experiment [18], -0.65. Also, the figures for the composite z-score in [19] and in experiment [20] were 0.155 and -0.587, respectively. Also, the z-score was -0.316 in experiment [7]; 0.109 (inactive) in [10]; 0.899 (inactive) in [12]; -0.192 (inactive) in experiment [13]; 0.968 (inactive) in experiment [14]; 0.183 (inactive) in experiment [15].

`CCCNC(=O)OC[C@H]1O[C@H](CCON=C(C)C)C=C[C@@H]1Oc1ccc(OC)cc1`: the composite z-score in experiment [1] was 1.82; in experiment [2], -0.124; in experiment [3], 0.105; in experiment [4] it was 0.448; in experiment [5], -0.132; in experiment [6] it was -0.245. The composite z-score is 0.0114 in [8]; -0.0321 in [9]; -0.0092 in experiment [11]; 0.102 in experiment [16]; -0.0791 in experiment [17]; -0.0198 in experiment [18]. Besides, the figures for the composite z-score in experiment [19] and in experiment [20] were -0.0963 and -0.318, respectively. Further, the z-score in experiment [7] was -0.218; in [10] it was -0.129 (inactive); in experiment [12], 0.599 (inactive); in experiment [13] it was -0.523 (inactive); in experiment [14], -0.152 (inactive); in experiment [15] it was -0.315 (inactive).

(Values after PubChem BioAssay.)
